# Data: PubChem BioAssay (NCATS)
# Results filed as inconclusive are left out. A call without a number means that no potency is given here. The source made the active and inactive calls. Unless noted, the call rests on the fitted dose curve; in most records, active means well fitted curve in the direction sought with a large enough effect in the repeat runs; inconclusive means weak or mixed curves; inactive means no such curve, though single readings can be large; an effect the other way counts as inactive or inconclusive.
# Biological target: Calcium and integrin-binding protein 1 (Homo sapiens) (UniProt Q99828)
# Sequence (Q99828 whole entry, looked up): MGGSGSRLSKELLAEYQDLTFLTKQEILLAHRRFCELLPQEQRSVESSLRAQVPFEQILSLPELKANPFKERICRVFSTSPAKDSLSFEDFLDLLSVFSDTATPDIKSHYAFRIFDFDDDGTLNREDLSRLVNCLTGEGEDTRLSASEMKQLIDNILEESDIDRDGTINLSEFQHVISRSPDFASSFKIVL
# Experiment: Primary qHTS for Identification of Calcium Integrin Binding Protein 1 (CIB1) Competitor (AID 1508620; active means well fitted curve in the direction sought with a large enough effect; an effect the other way counts as inactive or inconclusive;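 further: GST tagged CIB1 binding a fluorescein labelled alphaIIb integrin peptide tracer; top concentration of the series differs between compounds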)
# Settings: CIB1-GST / FITC-alphaIIb peptide fluorescence polarization; series mostly up to 114 µM
# In short: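 Fluorescence polarization competition: GST-tagged CIB1 (1 uM final) preincubated with compound 15 min at room temperature, then FITC-labelled alphaIIb peptide (100 nM final) added. After 15 min at room temperature, polarization read at Ex 480/Em 540.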
row,Compound,Potency
1,Cc1cccc(-c2[nH]c(Cc3cccc(C(N)=O)c3)nc2-c2ccc3nccnc3c2)n1,inactive
2,NC(=O)C(CCC(F)(F)F)N(Cc1ccc(-c2ncon2)cc1F)S(=O)(=O)c1ccc(Cl)cc1 (configuration not stated),inactive
3,CC(C)(C)CCN1C[C@@H]2C(CNC(=O)c3cc(Cl)cc(Cl)c3)[C@@H]2C1 (some centres not stated),inactive
4,O=C1CCC(c2ccccc2)(C2CCN(Cc3ccc(I)cc3)CC2)C(=O)N1 (configuration not stated),inactive
5,CC(C)/C=C1\NC(=O)C(C(C)C)n2c1nc1c(c2=O)C=CC=CO1 (configuration not stated),inactive
6,C=C1C(OC2OCC(O)C(O)C2O)CC2C(C)(C)C(O)CCC2(C)C1CC/C(C)=C\CO (configuration not stated),inactive
7,c1cc(OCCCN2CCCCC2)ccc1CN1CCCCC1,inactive
8,CCC(C)C(=O)O[C@H]1CCC=C2C=C[C@H](C)[C@H](CC[C@@H](O)C[C@@H](O)CC(=O)O)[C@H]21 (some centres not stated),inactive
9,O=[N+]([O-])c1cn2c(n1)OCC(OCc1ccc(OC(F)(F)F)cc1)C2 (configuration not stated),inactive

# Tested on: not listed separately
# Experiment: Primary qHTS for small molecule stabilizers of the endoplasmic reticulum resident proteome: Secreted ER Calcium Modulated Protein (SERCaMP) assay (AID 1508630; active means well fitted curve in the direction sought with a large enough effect; an effect the other way counts as inactive or inconclusive)
# Settings: SH-SY5Y GLuc-SERCaMP (Gaussia luciferase released on ER calcium loss) secretion, thapsigargin, luminescence; series mostly up to 38.4 µM
# In short: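 The SH-SY5Y reporter protocol was run at 3 concentrations up to 38.3 uM (primary) or 11 concentrations (follow-up): 16 h compound, 100 nM thapsigargin for 4 h, then extracellular luciferase luminescence.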
row,Compound,outcome
1,CC(=O)O[C@H]1C(=O)[C@@]2(C)[C@H]([C@H](OC(=O)c3ccccc3)[C@]3(O)C[C@H](OC(=O)[C@H](O)[C@@H](NC(=O)c4ccccc4)c4ccccc4)C(C)=C1C3(C)C)[C@]1(OC(C)=O)CO[C@@H]1C[C@@H]2O,inactive
2,O=C(O)c1ccccc1NCCc1ccccc1,inactive
3,CCC(C(=O)O)c1ccc(N2Cc3ccccc3C2=O)cc1 (configuration not stated),inactive

# Tested on: not listed separately
# Experiment: A High-Content qHTS Against Drug Library for the Identification of Small Molecules that Inhibit DYT1 Early Onset Primary Dystonia-Associated Cell Pathology (AID 1645839; calls by dose curve; further: potency means the concentration at half of the fitted maximal effect)
# Settings: HEK293 Flp-In EGFP-delE TorsinA, punctate imaging, 48 h; series mostly up to 46.1 µM
# In short: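 Cells were seeded and left for 24 h, then dosed with compound alongside tetracycline induction of mutant EGFP-TorsinA. They were incubated for 48 h, fixed in 4% paraformaldehyde, permeabilized and imaged for mislocalization (%pathology) and cell count.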
row,Compound,Potency
1,Nc1ccccc1N,35.5 µM (active)
2,O=C(O)c1c(O)c(-c2ccccc2)nc2ccccc12,inactive
3,CCOCCOC(=O)/C=C/c1ccc(OC)cc1,inactive
4,O=C(O)c1ccccc1NCCc1ccccc1,inactive
5,CCC(C(=O)O)c1ccc(N2Cc3ccccc3C2=O)cc1 (configuration not stated),inactive

# Biological target: Cytochrome P450 2D6 (Homo sapiens) (UniProt P10635)
# Sequence (P10635 whole entry, looked up): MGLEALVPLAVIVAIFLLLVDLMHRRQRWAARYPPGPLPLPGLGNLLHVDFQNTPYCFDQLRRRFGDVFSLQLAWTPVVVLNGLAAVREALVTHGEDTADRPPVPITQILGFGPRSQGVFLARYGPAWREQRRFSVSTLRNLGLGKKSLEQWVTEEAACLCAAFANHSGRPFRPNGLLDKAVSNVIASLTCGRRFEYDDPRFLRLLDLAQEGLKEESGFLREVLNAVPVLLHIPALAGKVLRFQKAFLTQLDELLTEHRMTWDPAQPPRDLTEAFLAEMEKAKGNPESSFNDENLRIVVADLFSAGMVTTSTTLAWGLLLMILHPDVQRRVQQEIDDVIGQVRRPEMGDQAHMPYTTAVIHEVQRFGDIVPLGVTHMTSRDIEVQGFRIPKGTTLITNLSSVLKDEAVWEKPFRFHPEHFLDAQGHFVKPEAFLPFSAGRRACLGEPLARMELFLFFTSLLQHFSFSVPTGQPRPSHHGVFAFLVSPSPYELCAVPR
# Experiment: Cytochrome P450 family 2 subfamily D member 6 (CYP2D6) small molecule antagonists: luciferase biochemical (cell-free) qHTS assay (AID 1645840); further: nearly all actives have a fitted effect of over 55% in size; further: potency means the concentration at half of the fitted maximal effect
# Settings: P450-Glo CYP2D6 enzyme, luciferin luminescence, 1 h; series mostly up to 57.4 µM
# In short: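 P450-Glo CYP2D6 system: proluciferin substrate converted by enzyme to luciferin, read by luminescence proportional to activity. Enzyme-substrate mix with compound 10 min at room temperature, then NADPH regeneration 1 h before detection reagent.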
row,Compound,Potency
1,Cn1nc(C(C)(C)C)cc1C(=O)NC(Cc1cccc(Cl)c1)C(=O)NCC#N (configuration not stated),15.1 µM (active)
2,C[C@@H](O)[C@H](NC(=O)c1ccc(C#Cc2ccc(CN3CCOCC3)cc2)cc1)C(=O)NO,inactive
3,CC(Cc1cc2c(c(C(N)=O)c1)N(CCCO)CC2)NCCOc1ccccc1OCC(F)(F)F (configuration not stated),7.56 µM (active)
4,Nc1ccccc1N,14.6 µM (active)
5,CS(=O)(=O)NCC1CCC(Nc2nc3c(s2)CCSc2ccccc2-3)CC1 (configuration not stated),10.7 µM (active)
6,COc1ccc(-c2nc(-c3ccc(-c4cccc(Cl)c4)o3)[nH]c2-c2ccc(OC)cc2)cc1,inactive
7,O=C(O)c1c(O)c(-c2ccccc2)nc2ccccc12,inactive
8,COC(=O)[C@@]1(c2ccc(C)cc2)C[C@H]1CN1CCC(O)(c2ccccc2)CC1,2.68 µM (active)
9,CCNCc1nc2c(N)nc3ccccc3c2n1CC(C)(C)O,5.35 µM (active)
10,CNC(=O)c1cc(Oc2ccc3nc(N[C@@H]4CCCC[C@H]4O)sc3c2)ccn1,16.9 µM (active)
11,CC(=O)NC[C@H]1CN(c2ccc(N3CCN(C(=O)CO)CC3)c(F)c2)C(=O)O1,inactive
12,COc1ccc(-n2[nH]c(=O)c3[nH]c4cc(Cl)ccc4c(=O)c3c2=O)c(C)c1,inactive
13,CCc1cccc(CC)c1NC(=O)c1nn(C)c2c1CCc1cnc(Nc3ccc(C(=O)NC4CCN(C)CC4)cc3OC(F)(F)F)nc1-2,9.28 µM (active)
14,CCCC(=O)C1CCN(c2ncnc3c2CN(C(=O)c2ccc(-c4ccccc4)cc2)CC3)CC1,21.3 µM (active)
15,Nc1nc2c(c(N3CCNCC3)n1)CCC1=C2[C@@H]2CCCC[C@@H]2O1,19 µM (active)
16,Cc1ccc(S(=O)(=O)Nc2ccccc2N2CCCCC2)s1,inactive
17,Cc1cccc(-c2[nH]c(Cc3cccc(C(N)=O)c3)nc2-c2ccc3nccnc3c2)n1,13.5 µM (active)
18,NC(=O)C(CCC(F)(F)F)N(Cc1ccc(-c2ncon2)cc1F)S(=O)(=O)c1ccc(Cl)cc1 (configuration not stated),12 µM (active)
19,CC(C)(C)CCN1C[C@@H]2C(CNC(=O)c3cc(Cl)cc(Cl)c3)[C@@H]2C1 (some centres not stated),3.79 µM (active)
20,O=C1CCC(c2ccccc2)(C2CCN(Cc3ccc(I)cc3)CC2)C(=O)N1 (configuration not stated),13.5 µM (active)
21,c1cc(OCCCN2CCCCC2)ccc1CN1CCCCC1,inactive
22,O=[N+]([O-])c1cn2c(n1)OCC(OCc1ccc(OC(F)(F)F)cc1)C2 (configuration not stated),inactive

# Biological target: Cytochrome P450 2C9 (Homo sapiens) (UniProt P11712)
# Sequence (P11712 whole entry, looked up): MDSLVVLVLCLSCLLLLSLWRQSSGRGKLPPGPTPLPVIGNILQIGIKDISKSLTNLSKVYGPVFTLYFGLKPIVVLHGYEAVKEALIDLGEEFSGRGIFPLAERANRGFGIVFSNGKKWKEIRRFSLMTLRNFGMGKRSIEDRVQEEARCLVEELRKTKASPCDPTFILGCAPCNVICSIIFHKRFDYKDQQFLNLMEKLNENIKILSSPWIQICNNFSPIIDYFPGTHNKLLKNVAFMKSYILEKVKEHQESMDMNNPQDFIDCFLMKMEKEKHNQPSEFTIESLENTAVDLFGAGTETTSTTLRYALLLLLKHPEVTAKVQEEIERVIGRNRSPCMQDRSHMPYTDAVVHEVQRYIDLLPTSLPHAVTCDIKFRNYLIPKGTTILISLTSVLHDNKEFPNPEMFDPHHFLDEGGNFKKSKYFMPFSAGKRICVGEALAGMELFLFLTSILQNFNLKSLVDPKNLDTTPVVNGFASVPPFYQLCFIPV
# Experiment: Cytochrome P450 family 2 subfamily C member 9 (CYP2C9) small molecule antagonists: luciferase biochemical (cell-free) qHTS assay (AID 1645842); further: nearly all actives have a fitted effect of over 55% in size; further: potency means the concentration at half of the fitted maximal effect
# Settings: P450-Glo CYP2C9 enzyme assay, luciferin luminescence; series mostly up to 57.4 µM
# In short: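 P450-Glo CYP2C9 system: proluciferin substrate with enzyme in mix containing 0.4% BSA, 10 min at room temperature, then NADPH regeneration solution added and incubated 1 h at 37C. Detection reagent stopped reaction; luminescence read after 20 min as RLU.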
row,Compound,Potency
1,Nc1ccccc1N,35.6 µM (active)
2,COc1ccc(-n2[nH]c(=O)c3[nH]c4cc(Cl)ccc4c(=O)c3c2=O)c(C)c1,inactive
3,CCC(C(=O)O)c1ccc(N2Cc3ccccc3C2=O)cc1 (configuration not stated),inactive
4,c1cc(OCCCN2CCCCC2)ccc1CN1CCCCC1,inactive

# Tested on: not listed separately
# Experiment: Primary qHTS for inhibitors of nuclear receptor binding SET domain protein 2 (NSD2) in an isogenic RCH-ACV NSD2 p.E1099K mutant (9B) (AID 1645876; active means well fitted curve in the direction sought with a large enough effect; an effect the other way counts as inactive or inconclusive; further: nearly all actives have a fitted effect of over 70% in size; further: potency means the concentration at half of the fitted maximal effect)
# Settings: RCH-ACV (leukaemia line) NSD2 E1099K (9B) viability, CellTiter-Glo, 72 h; series mostly up to 44.9 µM
row,Compound,Potency
1,CC(=O)O[C@H]1C(=O)[C@@]2(C)[C@H]([C@H](OC(=O)c3ccccc3)[C@]3(O)C[C@H](OC(=O)[C@H](O)[C@@H](NC(=O)c4ccccc4)c4ccccc4)C(C)=C1C3(C)C)[C@]1(OC(C)=O)CO[C@@H]1C[C@@H]2O,0.0069 µM (active)
2,O=C(O)c1c(O)c(-c2ccccc2)nc2ccccc12,inactive
3,O=C(O)c1ccccc1NCCc1ccccc1,inactive
4,CCC(C(=O)O)c1ccc(N2Cc3ccccc3C2=O)cc1 (configuration not stated),inactive
